The results in this text go back to PubChem BioAssay (NCATS).

Results filed as inconclusive are left out. Calls of active or inactive are those of the source. The call rests on the fitted dose curve; in most records, active means well fitted curve in the direction sought with a large enough effect; inconclusive means small, poorly fitted or top-dose-only effect, or another doubt; inactive means no such curve, though single readings can be large; an effect the other way counts as inactive or inconclusive.

The target in test [1] is Luciferin 4-monooxygenase (Photinus pyralis) (UniProt P08659). Description: Biochemical firefly luciferase enzyme assay for NPC (AID 624030).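 Further: purified P. pyralis luciferase at 10 nM with luciferin and ATP substrate; nearly all actives have a fitted effect of over 70% in size.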 Conditions: purified P. pyralis luciferase, luminescence, 5 min; series mostly up to 58.6 µM. The method in brief: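 Counter-screen for direct inhibition of the luciferase enzyme by approved-drug library compounds, run at 10 nM enzyme in 50 mM Tris acetate (final). Luminescence was read within 5 min of enzyme-buffer addition and normalized to PTC124 versus DMSO (0%).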
Sequence of Luciferin 4-monooxygenase (Photinus pyralis) (P08659 whole entry, looked up): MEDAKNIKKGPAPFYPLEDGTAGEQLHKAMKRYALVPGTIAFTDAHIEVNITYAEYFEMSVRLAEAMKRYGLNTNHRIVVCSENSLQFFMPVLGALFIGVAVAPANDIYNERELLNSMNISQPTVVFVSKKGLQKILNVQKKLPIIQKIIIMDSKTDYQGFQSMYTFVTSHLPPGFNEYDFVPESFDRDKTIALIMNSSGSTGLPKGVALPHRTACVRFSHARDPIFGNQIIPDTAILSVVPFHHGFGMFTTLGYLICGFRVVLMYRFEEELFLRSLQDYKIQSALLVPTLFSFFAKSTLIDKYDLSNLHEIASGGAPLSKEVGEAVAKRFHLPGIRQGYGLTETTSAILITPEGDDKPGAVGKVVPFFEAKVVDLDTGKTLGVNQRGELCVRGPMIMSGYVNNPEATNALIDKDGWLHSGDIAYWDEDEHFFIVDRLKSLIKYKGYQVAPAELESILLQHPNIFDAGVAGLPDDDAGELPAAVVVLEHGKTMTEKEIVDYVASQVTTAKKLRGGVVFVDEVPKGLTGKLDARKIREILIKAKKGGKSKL

Test [2] can be described thus: S16 Schwann cell viability assay (CellTiter-Glo assay) (AID 624031).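 Further: cellular ATP luminescence as a viability measure; nearly all actives have a fitted effect of over 70% in size.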 Conditions: S16 rat Schwann cells viability, 24 h; series mostly up to 25.7 µM. The method in brief:
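Untransfected S16 rat Schwann cells; compound 24 h, 37 °C/5% CO2; CellTiter-Glo ATP luminescence. % activity vs no-cell wells and DMSO controls (0%); concentration-effect curves classed by r2, response magnitude, activity.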
(In ATP-based viability assays light output follows the ATP content of the culture.)

The next test has as its system 3D7. Description: qHTS profiling for inhibitors of Plasmodium falciparum proliferation (AID 504749). Further: nearly all actives have a fitted effect of over 60% in size. Further: potency means the concentration at half of the fitted maximal effect. As to conditions: P. falciparum in erythrocytes, SYBR Green DNA, 72 h; series mostly up to 12.8 µM. The method in brief: (§1)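 Fluorescence of SYBR Green-bound parasite DNA, read at 485/535 nm, served as the growth measure. Infected erythrocytes were cultured with compound 72 h; artemisinin (0.29 uM) and DMSO wells defined the normalization range.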
On the technique in general: qHTS replaces the single test concentration by a dilution series.

A further test concerns CP185. Described as above. Conditions: P. falciparum in erythrocytes, SYBR Green DNA, 72 h; series mostly up to 12.8 µM. The method in brief: as §1
The test system of the next test is CP192. The test is described as above. As to conditions: P. falciparum in erythrocytes, SYBR Green DNA, 72 h; series mostly up to 28.7 µM. The method in brief: as §1
For another test, the system named is CP194. The description is as above. As to conditions: P. falciparum in erythrocytes, SYBR Green DNA, 72 h; series mostly up to 12.8 µM. The method in brief:
as §1

A further test has as its system CP201. The test is described as above. Conditions: P. falciparum in erythrocytes, SYBR Green DNA, 72 h; series mostly up to 12.8 µM. The method in brief: as §1
Another test concerns CP203. The description is as above. As to conditions: P. falciparum in erythrocytes, SYBR Green DNA, 72 h; series mostly up to 12.8 µM. The method in brief:
as §1

Another test concerns CP250. The test is described as above. Conditions: P. falciparum in erythrocytes, SYBR Green DNA, 72 h; series mostly up to 12.8 µM. The method in brief: as §1
In a further test the test system is CP256. Described as above. Conditions: P. falciparum in erythrocytes, SYBR Green DNA, 72 h; series mostly up to 12.8 µM. The method in brief: as §1
The subject of the next test is CP286. The description is as above. As to conditions: P. falciparum in erythrocytes, SYBR Green DNA, 72 h; series mostly up to 12.8 µM. The method in brief: as §1
In a further test the test system is CP305. The description is as above. As to conditions: P. falciparum in erythrocytes, SYBR Green DNA, 72 h; series mostly up to 12.8 µM. The method in brief: as §1
The subject of another test is DIV30. The description is as above. Conditions: P. falciparum in erythrocytes, SYBR Green DNA, 72 h; series mostly up to 12.8 µM. The method in brief:
as §1

For another test, the system named is FAB9. The test is described as above. Conditions: P. falciparum in erythrocytes, SYBR Green DNA, 72 h; series mostly up to 12.8 µM. The method in brief:
as §1

For another test, the system named is HB3. The test is described as above. As to conditions: P. falciparum in erythrocytes, SYBR Green DNA, 72 h; series mostly up to 12.8 µM. The method in brief: as §1
The test system of another test is N140. Described as above. As to conditions: P. falciparum in erythrocytes, SYBR Green DNA, 72 h; series mostly up to 12.8 µM. The method in brief:
as §1

Another test has as its system P94_40. The test is described as above. Conditions: P. falciparum in erythrocytes, SYBR Green DNA, 72 h; series mostly up to 12.8 µM. The method in brief: as §1
The test system of a further test is PC15. The test is described as above. Conditions: P. falciparum in erythrocytes, SYBR Green DNA, 72 h; series mostly up to 12.8 µM. The method in brief:
as §1

A further test deals with TAB113. The description is as above. As to conditions: P. falciparum in erythrocytes, SYBR Green DNA, 72 h; series mostly up to 12.8 µM. The method in brief:
as §1

A further test relates to TAB165. Described as above. Conditions: P. falciparum in erythrocytes, SYBR Green DNA, 72 h; series mostly up to 12.8 µM. The method in brief:
as §1

In the case of `CN1CCCC[C@@H]1CCN1c2ccccc2Sc2ccc(S(C)=O)cc21` (stereo partly drawn), the compound was classed as inactive in test [1]. Besides, the Potency entry (in [2]; in the test on 3D7; in the test on CP185; in the test on CP192; in the test with CP194; with CP201) was “inactive” each time. Besides, the Potency result in the test with CP203, in the test with CP250, in the test on CP256, in the test on CP286, with CP305 and in the test on DIV30 was “inactive” in each case. For the same compound, the Potency entry with FAB9, with HB3, with N140, in the test on P94_40, in the test on PC15 and in the test on TAB113 was “inactive” in each case. Also, the Potency entry in the test on TAB165 was “inactive”.

For the compound `CC(=O)OCC1=C(C(=O)O)N2C(=O)[C@@H](NC(=O)CSc3ccncc3)[C@@H]2SC1`, the compound was called inactive in [1]. The Potency entry (in [2]; with 3D7; in the test on CP185; in the test on CP192; in the test with CP194; in the test on CP201) was “inactive” each time. The Potency entry in the test on CP203, in the test with CP250, in the test on CP256, in the test with CP286, in the test with CP305 and with DIV30 was “inactive” throughout. Also, the Potency result in the test with FAB9, with HB3, in the test on N140, in the test on P94_40, with PC15 and with TAB113 was “inactive” each time. For the same compound, the Potency result with TAB165 is “inactive”.

In the case of `CC[C@@]12CCCN3CCc4c(n(c5ccccc45)C(=O)C1)[C@H]32`, the compound was classed as inactive in test [1]. Moreover, the Potency entry (in test [2]; with 3D7; in the test on CP185; with CP192; in the test on CP194; with CP201) was “inactive” each time. For the same compound, the Potency entry in the test with CP203, in the test on CP250, in the test with CP256, in the test on CP286, in the test with CP305 and with DIV30 was “inactive” each time. In addition, the Potency entry in the test on FAB9, in the test with HB3, with N140, with P94_40, in the test on PC15 and with TAB113 was “inactive” in each case. Moreover, in the test on TAB165, the Potency result was “inactive”.

For the compound `CCCN(CCC)C(=O)[C@@H](CCC(=O)O)NC(=O)c1ccccc1`, the result in test [1] was inactive. For the same compound, the Potency result (in test [2]; in the test on 3D7; in the test with CP185; in the test with CP192; in the test with CP194; in the test on CP201) was “inactive” each time. The Potency entry with CP203, with CP250, with CP256, in the test on CP286, with CP305 and in the test on DIV30 was “inactive” each time. For the same compound, the Potency result in the test on FAB9, in the test with HB3, with N140, in the test with P94_40, in the test with PC15 and in the test with TAB113 was “inactive” each time. Besides, the Potency entry with TAB165 is “inactive”.

For `CO/N=C(\C(=O)N[C@@H]1C(=O)N2C(C(=O)O)=C(COC(C)=O)CS[C@@H]12)c1csc(N)n1`, the outcome in [1] was inactive. Also, the Potency result (in [2]; in the test with 3D7; with CP185; in the test with CP192; with CP194; with CP201) was “inactive” in each case. Also, the Potency entry in the test on CP203, with CP250, in the test with CP256, with CP286, in the test with CP305 and with DIV30 was “inactive” each time. The Potency result in the test with FAB9, in the test on HB3, in the test with N140, in the test on P94_40, in the test with PC15 and in the test with TAB113 was “inactive” throughout. Moreover, the Potency entry in the test on TAB165 is “inactive”.

For `CC(C)NC[C@H](O)c1cc(O)cc(O)c1`, the outcome in [1] was inactive. The Potency entry (in test [2]; in the test with 3D7; in the test on CP185; in the test on CP192; with CP194; in the test on CP201) was “inactive” in each case. Further, the Potency entry with CP203, with CP250, with CP256, with CP286, in the test on CP305 and in the test on DIV30 was “inactive” in each case. Also, the Potency result in the test on FAB9, with HB3, in the test on N140, in the test on P94_40, in the test with PC15 and in the test on TAB113 was “inactive” throughout. The Potency entry with TAB165 was “inactive”.

In the case of `CCn1cc(C(=O)O)c(=O)c2cc(F)c(N3CCN[C@@H](C)C3)c(F)c21`, the result in [1] was inactive. The Potency result (in [2]; in the test on 3D7; in the test on CP185; in the test with CP192; in the test on CP194; with CP201) was “inactive” throughout. Besides, the Potency result in the test with CP203, in the test on CP250, in the test on CP256, with DIV30, in the test with FAB9 and in the test on HB3 was “inactive” each time. For the same compound, the Potency result with N140, in the test with P94_40, with PC15 and in the test with TAB165 was “inactive” in each case.

For `C[C@@H](CCc1ccccc1)NC[C@H](O)c1ccc(O)c(C(N)=O)c1`, the compound was called inactive in [1]. Also, the Potency entry (in test [2]; in the test on CP185; with CP192; in the test with CP194; in the test with CP201; with CP203) was “inactive” throughout. For the same compound, the Potency result with CP250, in the test on CP256, with CP286, in the test on CP305, in the test on FAB9 and in the test on N140 was “inactive” each time. Further, the Potency entry with P94_40, in the test on PC15, in the test on TAB113 and in the test with TAB165 was “inactive” in each case.

With `NC(=O)c1cc[n+](CC2=C(C(=O)O)N3C(=O)[C@@H](NC(=O)[C@H](c4ccccc4)S(=O)(=O)[O-])[C@@H]3SC2)cc1`, the result in [1] was inactive. In addition, in test [2], the Potency entry was “inactive”. Also, the Potency in the test with 3D7 was 1120 nM (active); with CP250, 3980 nM (active); in the test with CP256, 3550 nM (active); in the test on CP286, 1780 nM (active); in the test on CP305, 2560 nM (active); in the test on DIV30, 2280 nM (active). For the same compound, the Potency with FAB9 was 3160 nM (active); with HB3 it was 891 nM (active); with N140, 1410 nM (active); in the test on P94_40, 1260 nM (active); with PC15 it was 1000 nM (active); in the test on TAB113, 1780 nM (active). The Potency in the test on TAB165 is 1000 nM (active).

With `CC(C)(C)NC[C@H](O)c1cc(O)cc(O)c1`, in [1], the compound was called inactive. Moreover, the Potency entry (in [2]; with 3D7; with CP185; in the test on CP192; with CP194; in the test on CP201) was “inactive” each time. For the same compound, the Potency entry with CP203, in the test on CP250, in the test on CP256, with CP286, in the test with CP305 and with DIV30 was “inactive” in each case. Moreover, the Potency entry in the test with FAB9, with HB3, in the test with N140, in the test on P94_40, with PC15 and with TAB113 was “inactive” throughout. Moreover, the Potency result with TAB165 was “inactive”.

`CC(=O)O[C@@H](C)C[N+](C)(C)C`: the outcome in [1] was inactive. Further, the Potency entry (in test [2]; in the test on 3D7; with CP185; in the test on CP192; in the test on CP194; in the test on CP201) was “inactive” throughout. Further, the Potency result with CP203, in the test with CP250, in the test with CP256, in the test with CP286, with CP305 and with DIV30 was “inactive” throughout. The Potency entry with FAB9, in the test with HB3, in the test on N140, in the test on PC15, in the test on TAB113 and in the test on TAB165 was “inactive” in each case.
